# Source: PubChem BioAssay (NCATS)
# Results filed as inconclusive are left out. Where a call stands in place of a potency, no number is given. Unmarked numbers belong to inactive results. Calls of active or inactive are those of the source. Calls follow the shape of the dose curve; as a rule, active = well fitted cell-killing curve with a large enough effect; inconclusive = small, poorly fitted or top-dose-only effect, or effect the other way; inactive = flat fitted curve, though single readings scatter.
# Experiments:
# Assay in all cases: Primary qHTS to identify gynecologic anti-cancer compounds using libraries of approved drugs and bioactive compounds (AID 1345084); also: nearly all actives have a fitted effect of over 55% in size
# Conditions in all cases: Gynecologic cancer cell panel viability, ATPlite luminescence, 48 h; series mostly up to 57.5 µM
# OV90 = test system: OV90
# How it was run: (§1)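 In this quantitative HTS, cell killing is estimated from loss of ATP-dependent luciferase light. Cells see five compound concentrations over a 48 h exposure.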
# PA-1 = test system: PA-1
# How it was run: as §1
# SKOV3 = test system: SKOV3
# How it was run: as §1
# Tov-21-G = test system: Tov-21-G
# How it was run: as §1
# Tov112D = test system: Tov112D
# How it was run: as §1
# Potency is read from the fitted curve at half-maximal effect.
SMILES,Potency (OV90),Potency (PA-1),Potency (SKOV3),Potency (Tov-21-G),Potency (Tov112D),"activity change, negative = cytotoxicity (OV90)","activity change, negative = cytotoxicity (PA-1)","activity change, negative = cytotoxicity (SKOV3)","activity change, negative = cytotoxicity (Tov-21-G)","activity change, negative = cytotoxicity (Tov112D)"
C=CCc1cc(OC)c(OC(C)C(O)c2ccc(O)c(OC)c2)c(OC)c1 (stereo not given),inactive,inactive,inactive,inactive,inactive,–,–,–,–,–
CC1(C)CC[C@]2(C(=O)O)CC[C@]3(C)C(=CCC4[C@@]5(C)CC[C@H](O[C@@H]6O[C@H](C(=O)O)[C@@H](O)[C@H](O)[C@H]6O)C(C)(C)C5CC[C@]43C)C2C1 (stereo not given in full),inactive,inactive,inactive,inactive,inactive,–,–,–,–,–
CC1=CC(=O)[C@]2(O[C@@H]3O[C@@H](C)[C@H](O)[C@@H](O)[C@H]3O)C=CO[C@@H](O[C@@H]3O[C@H](CO)[C@@H](O)[C@H](O)[C@H]3O)[C@H]12,inactive,inactive,inactive,inactive,inactive,–,–,–,–,–
CC1(CO)CCCC2(C)C1C(OC(=O)c1ccccc1)CC1C(=O)OCC12O (stereo not given),inactive,inactive,inactive,inactive,inactive,–,–,–,–,–
COC(=O)/C=C/c1ccc(O[C@@H]2O[C@H](CO)[C@@H](O)[C@H](O)[C@H]2O)cc1,inactive,inactive,inactive,inactive,inactive,–,–,–,–,–
CCC(C)/C=C(C)/C=C/C1=CC2=C(Cl)C(=O)C(C)(OC(C)=O)C(=O)C2=CN1C(CCC(=O)O)C(=O)O (stereo not given),inactive,inactive,inactive,inactive,inactive,–,–,–,–,–
O=C(N[C@@H]1CC[C@@H](c2cccc(F)c2F)CN(CC(F)(F)F)C1=O)N1CCC(n2c(=O)[nH]c3ncccc32)CC1,inactive,inactive,inactive,inactive,inactive,–,–,–,–,–
C/C1=C\CC[C@]2(C)O[C@H]2C(=O)c2c(C)coc2C1,inactive,10 µM (active),7.94 µM (active),8.91 µM (active),4.47 µM (active),–,–,–,–,–
CC(O)C(=O)/C=C/C=C/C(=O)OC1C=C2COC(=O)C2(O)C2(C)CCCC(C)(C)C12 (stereo not given),inactive,inactive,inactive,inactive,inactive,–,–,–,–,–
Cc1ccccc1-c1cc(N2CCN(C)CC2)ncc1N(C)C(=O)C(C)(C)c1cc(C(F)(F)F)cc(C(F)(F)F)c1,inactive,inactive,inactive,inactive,inactive,–,–,–,–,–
O=C(/C=C/c1ccc(O)cc1)OCC1OC(O)C(OC2OC(CO)C(O)C(O)C2O)C(O)C1O (stereo not given),inactive,inactive,inactive,inactive,inactive,–,–,–,–,–
COC(=O)[C@]1(C)CCC[C@@]2(C)[C@@H]3CC[C@@H]4C[C@@]3(CC[C@@H]21)C[C@H]4C(=O)O,inactive,inactive,inactive,inactive,inactive,–,–,–,–,–
C=C(C)C1Cc2c(ccc3c2OCC(c2ccc(O)cc2O)C3)O1 (stereo not given),inactive,inactive,inactive,inactive,inactive,–,–,–,–,–
O=C(O)CCc1ccc(NCc2cccc3c2CCCN3CCOc2ccccc2)cc1F,inactive,inactive,inactive,inactive,inactive,–,–,–,–,–
COc1c(C)c(OCC(O)C(C)(C)O)cc2c1CNC2=O (stereo not given),inactive,inactive,inactive,inactive,inactive,–,–,–,–,–
CC(=O)OCC1=C[C@@H]2OC(=O)C3=CO[C@@H](O[C@@H]4O[C@H](CO)[C@@H](O)[C@H](O)[C@H]4O)[C@H]1[C@@H]32,inactive,inactive,inactive,inactive,inactive,–,–,–,–,–
CC1=C2C(=O)C=C(CO[C@@H]3O[C@H](CO)[C@@H](O)[C@H](O)[C@H]3O)[C@@H]2[C@H]2OC(=O)[C@H](C)[C@@H]2[C@@H](O)C1,inactive,inactive,inactive,inactive,inactive,–,–,–,–,–
CC[C@@H]1C(=O)O[C@]23C=C[C@@H]4C(C(=O)OC)=CO[C@H](O[C@@H]12)[C@@H]43,inactive,inactive,inactive,inactive,inactive,–,–,–,–,–
CSCC1OC(n2cnc3c(=O)[nH]cnc32)C(O)C1O (stereo not given),inactive,inactive,inactive,inactive,inactive,–,–,–,–,–
O=C(CC1CC(c2ccc(F)cc2F)=NO1)N1CCOCC1 (stereo not given),inactive,inactive,inactive,inactive,inactive,–,–,–,–,–
C/C=C/C=C/C(=O)OC1CC/C=C/C(O)C(O)C(CCC)OC1=O (stereo not given),inactive,inactive,inactive,inactive,inactive,–,–,–,–,–
Cn1c2ccc(NC(=O)c3ccccc3)cc2c(=O)n2nc(C(=O)O)cc12,inactive,inactive,inactive,inactive,inactive,–,–,–,–,–
CC(=O)O[C@@H]1[C@@H](O)[C@H](C)O[C@@H](O[C@H]2[C@@H]3C=CO[C@@H](O[C@@H]4O[C@H](CO)[C@@H](O)[C@H](O)[C@H]4OC(C)=O)[C@@H]3[C@@]3(CO)O[C@@H]23)[C@@H]1OC(=O)/C=C/c1ccc(O)cc1,inactive,inactive,inactive,inactive,inactive,–,–,–,–,–
CC(=O)OCC(Cc1ccccc1)NC(=O)C(Cc1ccccc1)NC(=O)c1ccccc1 (stereo not given),inactive,inactive,inactive,inactive,inactive,–,–,–,–,–
C=C1CCC2(C(=O)OC3OC(CO)C(O)C(O)C3O)CCC3(C)C(=CCC4C5(C)CCC(OC6OC(CO)C(OC7OC(C)C(O)C(O)C7O)C(OC7OCC(O)C(O)C7O)C6O)C(C)(C)C5CCC43C)C2C1 (stereo not given),–,–,–,–,–,9.22% [at 11.6 µM],18.7% [at 11.6 µM],24.5% [at 11.6 µM],0.21% [at 11.6 µM],9.24% [at 11.6 µM]

SMILES,Potency (OV90),Potency (PA-1),Potency (SKOV3),Potency (Tov-21-G),Potency (Tov112D),"activity change, negative = cytotoxicity (OV90)","activity change, negative = cytotoxicity (PA-1)","activity change, negative = cytotoxicity (SKOV3)","activity change, negative = cytotoxicity (Tov-21-G)","activity change, negative = cytotoxicity (Tov112D)"
CC(C)C[C@H](NC(=O)[C@@H]1O[C@H]1C(=O)O)C(=O)NCCCCN=C(N)N,28.2 µM (active),inactive,inactive,inactive,inactive,–,–,–,–,–
CC(=O)OC1C(O)/C(C)=C\C2C(OC(=O)c3ccccc3)C(C)CC2(OC(C)=O)C(OC(C)=O)C(C)/C=C/C(C)(C)C1OC(C)=O (stereo not given),inactive,inactive,inactive,inactive,inactive,–,–,–,–,–
COc1ccc(/C=C/C(N)=O)cc1OC,inactive,inactive,inactive,inactive,inactive,–,–,–,–,–
COC(=O)C1=COC(OC2OC(CO)C(O)C(O)C2O)C2C(COC(=O)/C=C/c3ccc(O)c(O)c3)C(O)C(O)C12 (stereo not given),inactive,inactive,inactive,inactive,inactive,–,–,–,–,–
CC1(C)C=Cc2c(ccc3c2[N+]([O-])=C2C3(O)CC34NC(=O)C5(CCCN5C3=O)CC4C2(C)C)O1 (stereo not given),inactive,inactive,inactive,inactive,inactive,–,–,–,–,–
CC(C)C1NC(=O)C2CCCN2C1=O (stereo not given),inactive,inactive,inactive,inactive,inactive,–,–,–,–,–
C[C@@H]1O[C@@H](O[C@H]2[C@H](O[C@H]3[C@H](O[C@H]4CC[C@@]5(C)C(CC[C@]6(C)C5CC=C5[C@@H]7CC(C)(C)C[C@@H](O)[C@]7(C)CC[C@]56C)[C@@]4(C)CO)O[C@H](C(=O)O)[C@@H](O)[C@@H]3O)O[C@H](CO)[C@H](O)[C@@H]2O)[C@H](O)[C@H](O)[C@H]1O (stereo not given in full),–,–,–,–,–,7.08% [at 11.6 µM],4.96% [at 11.6 µM],11% [at 11.6 µM],5.74% [at 11.6 µM],0.964% [at 11.6 µM]
CC1=CCC(O)C2(C)CCC3C(C)C(=O)OC3C12 (stereo not given),inactive,inactive,inactive,inactive,inactive,–,–,–,–,–
OC[C@H]1O[C@@H](OCc2ccccc2)[C@H](O[C@@H]2OC[C@@H](O)[C@H](O)[C@H]2O)[C@@H](O)[C@@H]1O,inactive,inactive,inactive,inactive,inactive,–,–,–,–,–
CCc1cc(CC[C@]2(C3CCCC3)CC(O)=C(Cc3nc4nc(C)cc(C)n4n3)C(=O)O2)cc(CC)n1,inactive,inactive,inactive,inactive,inactive,–,–,–,–,–
COC(O)(CC(C)C)C1Oc2cc(C)[nH]c(=O)c2O1 (stereo not given),inactive,inactive,inactive,inactive,inactive,–,–,–,–,–
Nc1ccc(-n2nc(C(F)(F)F)cc2C(F)(F)F)cc1,inactive,inactive,inactive,inactive,inactive,–,–,–,–,–
CC[C@@H](Nc1c(Nc2cccc(C(=O)N(C)C)c2O)c(=O)c1=O)c1ccc(C)o1,inactive,inactive,inactive,inactive,inactive,–,–,–,–,–
COc1cc2c(cc1O)C(c1ccc(O)cc1)C(C)C(C)C2 (stereo not given),inactive,inactive,inactive,inactive,inactive,–,–,–,–,–
COc1cccc(OC)c1-c1ccc(C[C@H](NC(=O)c2c(Cl)cccc2Cl)C(=O)O)cc1,inactive,inactive,inactive,inactive,inactive,–,–,–,–,–
COc1ccc2[nH]c(S(=O)Cc3ncc(C)c(OC)c3C)nc2c1 (stereo not given),inactive,inactive,inactive,inactive,inactive,–,–,–,–,–
CC(C)C1C(OC(=O)/C=C/c2ccccc2)CC2(C)OC2CCC2(C)OC2C1O (stereo not given),inactive,inactive,inactive,inactive,inactive,–,–,–,–,–
CC1(C)COC(=O)[C@@H]1O[C@@H]1O[C@H](CO)[C@@H](O)[C@H](O)[C@H]1O,inactive,inactive,inactive,inactive,inactive,–,–,–,–,–
C/C(=C\C(=O)C[C@@]12C(=O)O[C@]3(C)CC[C@H]1C[C@H]23)C(N)=O,inactive,inactive,inactive,inactive,inactive,–,–,–,–,–
COc1ccc(-n2c(SCC#N)nc3sc4c(c3c2=O)CCCC4)cc1,inactive,inactive,inactive,inactive,inactive,–,–,–,–,–
C[C@H](/C=C/[C@@]1(O)[C@H](C)CC(=O)CC1(C)C)O[C@@H]1O[C@H](CO[C@@H]2OC[C@@H](O)[C@H](O)[C@H]2O)[C@@H](O)[C@H](O)[C@H]1O,inactive,inactive,inactive,inactive,inactive,–,–,–,–,–
Cc1ccc(C)c(S(=O)(=O)n2cnc3ccccc32)c1,inactive,inactive,inactive,inactive,inactive,–,–,–,–,–
O=C(O)[C@H]1Cc2ccccc2CN1,–,–,–,–,–,0.2% [at 6.55 µM],3.48% [at 6.55 µM],14.2% [at 6.55 µM],4.78% [at 6.55 µM],19.2% [at 6.55 µM]
CC(=O)NC1C(OC2CCC3(C)C(CCC4(C)C3CC=C3C5CC(C)(C)CCC5(C(=O)O)C(O)CC34C)C2(C)C)OC(CO)C(O)C1O (stereo not given),inactive,inactive,inactive,inactive,inactive,–,–,–,–,–
